# 3T3 cytotox: Cytotoxic Profiling in NIH 3T3 Cell Line of Diverse Libraries Using Quantitative High-Throughput Screening; Potency, µM (titrated, usually from 96.7 µM), without a hit: top-dose activity change, negative = cytotoxicity, actives largely listed as inhibitors; NIH 3T3 viability, CellTiter-Glo ATP luminescence, 48-72 h; hit rate 4.3% among 94,000; AID 1345082, 2018; further: nearly all actives have a fitted effect of over 55% in size
#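 Cells were seeded at 400 per well, treated with pin-transferred compound, and kept 48 or 72 hr at 37 °C before CellTiter-Glo addition and luminescence imaging of cellular ATP.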
# Luciferase inh: Firefly luciferase inhibition profiling of diverse chemical library using quantitative high-throughput screening; Luciferin 4-monooxygenase (Photinus pyralis), P08659; purified P. pyralis luciferase, luminescence, biochemical; Potency, µM (doses to about 115 µM), most hits filed as inhibitors; hit rate 2.5% among 76,000; further: nearly all actives have a fitted effect of over 65% in size
#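 Biochemical qHTS: compound (6-point titration) added to 10uM D-luciferin plus 10uM ATP in Tris acetate pH 7.5 buffer with Mg, Tween-20 and BSA, then purified enzyme at 10nM; light output imaged.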
# HEK293 tox: Cytotoxic Profiling in HEK 293 Cell Line of Diverse Libraries Using Quantitative High-Throughput Screening. HEK 293 viability, ATP luminescence (CellTiter-Glo), 48-72 h. hit rate 6.6% among 94,000. Potency, µM (series often up to 115 µM), inactives show at the top dose activity change, negative = cytotoxicity, most hits filed as inhibitors. AID 1345083, 2018; further: nearly all actives have a fitted effect of over 60% in size
#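 Luminescence from cellular ATP, measured with CellTiter-Glo, indicates HEK 293 viability. Cells plated at 250 cells/well are treated with compound for 48 or 72 hr at 37 degree Celsius before reagent addition.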
# GPT2 inh: Primary qHTS assay for inhibitors of Glutamate pyruvate transaminase 2 (GPT2). Potency, µM (series often up to 57.7 µM), without a hit: at the top dose activity change, negative = inhibition, actives largely listed as inhibitors. Alanine aminotransferase 2 (Homo sapiens), Q8TD30. Recombinant GPT2, coupled pyruvate oxidase/HRP Amplex Red fluorescence. hit rate 0.25% among 100,000; further: nearly all actives have a fitted effect of over 60% in size
# Target sequence (Q8TD30 whole entry, looked up): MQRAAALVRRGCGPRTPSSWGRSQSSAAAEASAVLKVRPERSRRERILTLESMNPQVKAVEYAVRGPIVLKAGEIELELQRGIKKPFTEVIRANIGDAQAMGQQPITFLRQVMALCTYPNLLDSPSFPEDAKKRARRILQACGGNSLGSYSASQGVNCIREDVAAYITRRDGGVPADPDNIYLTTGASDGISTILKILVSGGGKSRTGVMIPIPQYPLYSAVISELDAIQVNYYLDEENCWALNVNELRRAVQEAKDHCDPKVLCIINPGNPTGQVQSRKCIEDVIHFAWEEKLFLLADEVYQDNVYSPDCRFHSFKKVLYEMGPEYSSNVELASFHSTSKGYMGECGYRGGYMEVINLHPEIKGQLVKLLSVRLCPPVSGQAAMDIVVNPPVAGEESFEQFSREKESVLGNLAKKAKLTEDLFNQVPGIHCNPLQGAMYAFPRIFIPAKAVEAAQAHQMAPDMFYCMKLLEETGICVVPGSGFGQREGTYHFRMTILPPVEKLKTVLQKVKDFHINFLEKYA
#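 Fluorescence read-out: pyruvate from GPT2 turnover coupled to pyruvate oxidase, HRP and Amplex Red (0.2mM ThPP, 0.2U/mL PO and HRP, 50uM Amplex final). Substrates 250uM a-KG, 2mM L-alanine; enzyme 10ng/uL; 30 min RT.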
# hNpr1 antagonist: Natriuretic polypeptide receptor (hNpr1) antagonism - Primary qHTS. hit rate 1.6% among 76,000. Potency, µM (top dose mostly 46.3 µM), for the others: at the top dose activity change, negative = inhibition, actives largely listed as inhibitors. Atrial natriuretic peptide receptor 1 (Homo sapiens), P16066. HEK293 hNpr1 GloSensor cGMP, ANP-stimulated luminescence. AID 1347048, 2019; calls by dose curve; further: nearly all actives have a fitted effect of over 60% in size
#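 Compound pre-incubated 30 min at room temperature on GloSensor-loaded HEK293 cells stably carrying hNpr1 and the pGS-40F cGMP biosensor. Stimulation uses hNppA at 0.1 nM final; luminescence is taken at baseline and 20 min post-agonist.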
# Active calls of the source: *; i = inactive; ? = inconclusive; . = not tested or not shown; [ ] = another dose, or the depositor's remark. Rows were chosen to be rich in hits. Some 10% of all compounds tested hit in one or more screens of this group. Unless noted, the call rests on the fitted dose curve; in most records, active means well fitted curve in the direction sought with a large enough effect; inconclusive means small, poorly fitted or top-dose-only effect, or another doubt; inactive means no such curve, though single readings can be large; an effect the other way counts as inactive or inconclusive. On the % scale 0 is the no-effect control and ±100 the full control effect; potency means the concentration at half of the fitted maximal effect.
SMILES,3T3 cytotox,Luciferase inh,HEK293 tox,GPT2 inh,hNpr1 antagonist
Cc1ccc(-c2ccc(C(=O)NCCCn3ccnc3C(C)C)cn2)cc1C,?,?,40µM*,i[11.5 µM],-5%
Cc1ccc([S+](=O)([O-])N2CCCC(C(=O)N3CCC(N4CCOC4=O)CC3)C2)cc1 (stereo not given),-25%,.,?,4%,.
CC(C)NC(=O)N1CCNc2cnc(Nc3cccc(F)c3)nc2C1,?,i,?,-13%[88.5 µM],?
O=C1COc2ccc(-c3ccc(F)cc3)nc2CN1Cc1ccccc1F,?,i,100µM*,0%[88.5 µM],-22%[70.6 µM]
O=C(Nc1ccccc1)N1Cc2[nH]cnc2C[C@H]1c1nc(-c2ccc3c(c2)OCO3)no1,?,?,-26%[172 µM],-6%[88.5 µM],-11%[70.6 µM]
O=C(NC1CCNCC1)C1CCCN(c2nc(-c3ccccc3)nc3c2CCC3)C1 (stereo not given),40µM*,i,?,-5%,0%
Fc1ccc(C2Cn3cnc(-c4nc(-c5ccc6c(c5)OCO6)no4)c3CO2)cc1 (stereo not given),25µM*,?,?,-16%,-10%
O=C(C1CCCN1c1nccc(Nc2ccccc2F)n1)N1CCCC1 (stereo not given),-23%,.,-19%,i,.
COc1ccccc1-c1[nH]nc2ncc(C(=O)NCCc3ccccn3)nc12,?,i,63µM*,3%[88.5 µM],-2%[70.6 µM]
O=C(NCC12CCC=C1N(CC1CC1)C(=O)CC2)Nc1cccc(F)c1 (stereo not given),-17%,i,-16%,1%,-13%
CNC(=O)c1cccc(-c2cnc(Nc3ccc(F)c(Cl)c3)c3c2CCO3)c1,?,10µM*,28µM*,-14%[88.5 µM],-23%[70.6 µM]
O=C(NCC1CC1)C1CCN(c2nccc(Nc3ccccc3Cl)n2)CC1,32µM*,.,32µM*,i,.
COc1ccc(NC(=O)c2cc3c(n2C)CCN(Cc2ccc(F)cc2)C3)cc1,?,?,?,0%,-3%
COc1cccc(CN2CCC3(CC2)NCCc2c3[nH]c3ccc(OC)cc23)c1,?,i,?,i,0%
COc1ccc(F)cc1-c1ccc(CN2CCC(NC(=O)c3ccc(C)cc3)C2)cc1 (stereo not given),40µM*,.,28µM*,.,.
CC1(C)[C@H]2CC[C@@H](CNC(=O)N3CCCC3)[C@@H]1C2,?,i,63µM*,i,-7%[70.6 µM]
CCCN(C)c1nccnc1OC1CCN(C(=O)c2ccc(OC)cc2)C1 (stereo not given),-23%,40µM*,45µM*,-13%,-15%
O=[N+]([O-])c1cccc(-c2noc([C@@H]3Cc4nc[nH]c4CN3Cc3cccs3)n2)c1,79µM*,i,?,2%[88.5 µM],?
Cc1nc(-c2cccc(Cl)c2)n(CC(=O)Nc2ccc(C(F)(F)F)cc2)c(=O)c1CCO,16µM*,i,32µM*,?,-22%
CNC(=O)c1cc(C2CC2)nc2c1c(C1CCCN1C(=O)NC(C)C)nn2C (stereo not given),-16%,.,-1%,.,.
Cc1ccc(CNC[C@H]2O[C@H](Cc3cc(-c4ccc(F)cc4)on3)CC[C@@H]2O)cc1,32µM*,i,40µM*,0%[88.5 µM],-23%[70.6 µM]
C[S+](=O)([O-])N1CC2(CCCN(C3CCCCC3)C2)Cc2ccccc21 (stereo not given),-21%,.,?,i,.
Cc1noc2c(NCCCn3ccnc3)cc(-c3ccccc3)nc12,11µM*,i,?,4%[88.5 µM],3%[70.6 µM]
COc1ccc(-c2ccc3ncc(Nc4cccc(F)c4)n3n2)cc1OC,?,i,63µM*,-21%[88.5 µM],4%[70.6 µM]
O=C(Nc1ccc(F)cc1)c1ccn2nccc2c1,-26%[138 µM],50µM*,?,-5%[88.5 µM],-9%[70.6 µM]
SMILES,3T3 cytotox,Luciferase inh,HEK293 tox,GPT2 inh,hNpr1 antagonist
Cc1noc(-c2ccccc2Cl)c1C(=O)NCCOc1ccccc1,?,i,?,i,3%
COc1ccc(-c2cc(C(=O)N3CCOC(c4ccc(F)cc4)C3)[nH]n2)cc1 (stereo not given),?,i,?,-8%,-27%
O=C(NC1CCN(c2cc(-c3ccc(Cl)cc3)[nH]n2)C1)c1ccc(Br)o1 (stereo not given),?,i,35µM*,?,-28%
Cc1ccc(C(=O)N2CCC3(CC2)NCCc2c3[nH]c3ccccc23)s1,?,i,?,i,-11%
CCc1nc2c(c(-c3ccc(O)cc3)n1)CN(Cc1cccn1C)CC2,?,.,?,i,.
CC(=O)N1CCC2(CC1)OC(=O)N(Cc1ccccc1)C2(C)c1ccccc1 (stereo not given),25µM*,i,-23%[172 µM],2%[88.5 µM],-1%[70.6 µM]
CN(CC1CCOCC1)S(=O)(=O)c1ccccc1Br,-13%,i,?,i,-8%
Clc1ccccc1C1(c2ccnc(C3CCCC3)n2)CCNCC1,32µM*,i,?,-4%,-16%
O=C(c1ccc(Cl)cc1)N1CC2(CCCN(Cc3ccc(Cl)cc3)C2)Cc2ccccc21 (stereo not given),32µM*,.,?,5%,.
CNC(=O)c1cc(C2CC2)nc2onc(C3CCN(C(=O)c4cccc(OC)c4)C3)c12 (stereo not given),-4%,.,i,.,.
COc1cc(C(=O)NC2CCN(c3cc(-c4ccc(F)cc4)[nH]n3)CC2)cc(OC)c1OC,-22%,i,?,-2%,4%
Cn1nc(C(=O)NCC(=O)N2CCCCCNC(=O)CC2c2ccccc2)c2ccccc21 (stereo not given),i,i,i,i,3%
COc1ccc(-c2cc(-c3ccc(OC)c(OC)c3)cn3cncc23)cc1,40µM*,i,71µM*,-1%[88.5 µM],-12%[70.6 µM]
CNC(=O)c1cn2cc(-c3ccc(C(F)(F)F)cc3)sc2n1,-9%[138 µM],.,-8%[172 µM],i,.
CC1(C(=O)NCC2CC2)CCc2cnc(NCc3ccccc3)nc21 (stereo not given),?,i,40µM*,-6%[88.5 µM],-4%[70.6 µM]
O=C1[C@@H]2C[C@@H](CN2Cc2ccc(Cl)cc2)Oc2ccccc2N1CC1CC1,89µM*,i,89µM*,-11%[88.5 µM],-30%[70.6 µM]
O=C(N[C@H]1CO[C@H]2[C@@H]1OC[C@@H]2n1cc(CC2CCCCC2)nn1)C1CC1,32µM*,i,-27%[172 µM],-8%[88.5 µM],-15%[70.6 µM]
COc1ccc(-c2nc(C)nc3c2CN(C(=O)NC2CCCC2)CC3)cc1,-24%,.,-10%,0%,.
